Consider 13 molecules from PubChem BioAssay.

“And” between values parts separate entries of the source, which are not always exact repeats. Equal values may be shown once. Results filed as inconclusive are left out. For some assays here: Potency and affinity values are given separately. The source made the active and inactive calls. Unless noted, the rule behind the calls is not given here.

Test [1] is described as follows: compounds altering circadian rhythm period length – cell-based, LOPAC library, luminescence reporter (AID 2774).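 Note: values are relative to mean of DMSO wells on each plate.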 Particulars: circadian reporter cells, at 7 µM, actives lie on both sides.
For test [2], the system named is Hepatitis C virus NS3 helicase. The test can be described thus: blockers of NS3h binding to ssDNA – biochemical, fluorescence polarization, LOPAC1280 library, primary screen (AID 687035; in the data active = inhibition above about 37%). As to conditions: Purified HCV NS3 helicase, Cy5-dT15 ssDNA binding fluorescence polarization; stronger effect = higher value; concentration not given here. (Fluorescence polarisation rises when a labelled molecule tumbles more slowly, as on binding a larger partner.)

Test [3] can be described thus: compounds altering Cy5-DNA-NS3h complex signal – biochemical, LOPAC1280, artefact control for HCV NS3 helicase inhibitor project (AID 687037). As to conditions: Cy5-DNA-NS3h complex fluorescence interference counterscreen. For orientation: The purpose of a counterscreen is to sort out artefacts and off-target activity.
Test [4] deals with Aerobactin synthetase IucA (Klebsiella pneumoniae, hypervirulent). The experiment in a line: biochemical IucA inhibition screen of LOPAC library by absorbance (AID 1346212).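 Note: 100% = no compound wells and 0% = no enzyme wells.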 As to conditions: IucA enzyme assay, absorbance (OD) readout; stronger effect = lower value;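 tested at 8 µM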.
Test [5] is described as follows: blockers of cellular phospholipid synthesis – cell-based, LOPAC library, screen 4, primary screen (AID 1347384). As to conditions: animal cells, phospholipid biosynthesis inhibition screen; at 10 µM.
Test [6] deals with ATP-dependent translocase ABCB1 (Homo sapiens) (UniProt P08183). The test can be described thus: P-glycoprotein substrate transport blockade – cell-based (AID 377; in the data active = fluorescence slope change above about 50%). Particulars: MDR1-expressing cells, fluorescent substrate accumulation slope; stronger effect = higher value; concentration not given here.
A short description of test [7]: blockers of polyQ-driven CASP3 activation – cell-based (AID 1583). As to conditions: polyglutamine-induced caspase-3 activation, cell assay; stronger effect = higher value;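 tested at 10 µM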.
Test [8] is described as follows: restoration of touch response, mutant HTT neurons – whole organism, C. elegans mechanosensory neurons, N-terminal huntingtin (AID 1599). As to conditions: C. elegans polyQ-huntingtin mechanosensory neurons, stronger effect = higher value.
Test [9] is described as follows: glutamate transport activators, MN-1 cells, MN-1 cell line (AID 1612).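 Note: tested at 1 µM final; 0% = mean of DMSO vehicle wells on each plate; positive means more glutamate uptake than control and negative means less.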 As to conditions: MN-1 motor neuron cells, stronger effect = higher value.
Test [10] is described as follows: GFP-Q80 aggregate reduction, neuronal-like cells, cell-based, NGF-treated PC12, GFPQ80 (AID 1614).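 Note: lower means fewer inclusions and 0 means no inclusions at all.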 Particulars: PC12 NGF-treated GFP-polyQ80 inclusion reduction.
The nature of test [11]: 75Q-TubH aggregate inhibition, S. cerevisiae, yeast (AID 1616). As to conditions: S. cerevisiae 75Q-TubH polyglutamine aggregation suppression; stronger effect = higher value.
Test [12] is described as follows: compounds altering viability of human ES cells (AID 493140).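 Note: cells exposed to compounds for four days before counting.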 As to conditions: human embryonic stem cell survival screen; stronger effect = higher value.

Chain of ATP-dependent translocase ABCB1 (Homo sapiens) (P08183 whole entry, looked up): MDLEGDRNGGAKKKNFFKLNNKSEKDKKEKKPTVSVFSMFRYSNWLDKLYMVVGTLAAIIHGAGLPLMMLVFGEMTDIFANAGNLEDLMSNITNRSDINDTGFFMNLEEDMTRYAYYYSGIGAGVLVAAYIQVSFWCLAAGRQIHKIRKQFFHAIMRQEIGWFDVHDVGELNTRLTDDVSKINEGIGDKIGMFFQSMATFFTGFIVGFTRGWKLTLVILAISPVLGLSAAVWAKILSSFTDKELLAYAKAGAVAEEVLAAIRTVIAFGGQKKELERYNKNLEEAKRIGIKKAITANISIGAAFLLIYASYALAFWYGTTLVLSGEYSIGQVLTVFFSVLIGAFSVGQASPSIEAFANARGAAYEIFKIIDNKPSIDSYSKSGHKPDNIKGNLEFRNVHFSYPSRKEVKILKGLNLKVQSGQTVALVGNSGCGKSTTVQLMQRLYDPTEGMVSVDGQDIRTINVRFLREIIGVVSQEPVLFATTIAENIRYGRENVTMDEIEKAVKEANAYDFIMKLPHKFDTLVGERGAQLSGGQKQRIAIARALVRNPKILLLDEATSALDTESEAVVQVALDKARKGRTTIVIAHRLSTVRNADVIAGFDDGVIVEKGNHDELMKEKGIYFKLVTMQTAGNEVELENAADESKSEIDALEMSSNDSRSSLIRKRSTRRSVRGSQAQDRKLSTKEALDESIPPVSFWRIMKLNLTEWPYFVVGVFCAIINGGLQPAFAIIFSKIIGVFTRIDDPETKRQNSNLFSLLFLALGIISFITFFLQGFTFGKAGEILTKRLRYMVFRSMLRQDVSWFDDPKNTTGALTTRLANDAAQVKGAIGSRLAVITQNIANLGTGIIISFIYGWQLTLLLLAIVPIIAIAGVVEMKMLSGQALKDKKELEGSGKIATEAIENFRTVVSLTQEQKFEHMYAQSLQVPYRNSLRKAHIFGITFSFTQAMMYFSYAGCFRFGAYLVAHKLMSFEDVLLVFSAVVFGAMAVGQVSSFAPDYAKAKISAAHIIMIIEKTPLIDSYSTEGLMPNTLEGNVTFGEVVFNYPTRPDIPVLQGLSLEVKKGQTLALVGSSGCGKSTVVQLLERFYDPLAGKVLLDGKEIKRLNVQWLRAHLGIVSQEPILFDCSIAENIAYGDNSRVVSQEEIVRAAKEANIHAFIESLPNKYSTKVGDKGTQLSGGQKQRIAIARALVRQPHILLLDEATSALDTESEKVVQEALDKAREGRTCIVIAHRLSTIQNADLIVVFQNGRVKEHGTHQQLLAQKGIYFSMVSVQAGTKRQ

Take `COc1ccccc1N1CCNCC1`: the period change in test [1] is 0.075 h (inactive). In addition, the inhibition in test [2] was -4% (inactive). Besides, the fluorescence ratio (interference) in test [3] was 0.9 (inactive). The remaining activity in test [4] is 96.8% (inactive). Moreover, the call in test [5] was inactive.

Consider `CCC1(CC)C(=O)C=CNC1=O`, for which the fluorescence slope change in test [6] was 54.5% (active). The inhibition in [7] was 13.3% and -20.6%. Also, the rescue above control in [8] is 1.62 and 19.3. For the same molecule, in test [9], the glutamate uptake change is -11.1% and -15%. The same molecule came in with an inclusion score in [10] of 2. Besides, the aggregation suppression score in test [11] is 0.581 and 1.33. Also, the survival in [12] was 10.8 (inactive).

For `CC(C)[N+](C)(CCC(C(N)=O)(c1ccccc1)c1ccccc1)C(C)C`, the inhibition in [7] came out at 22%. In [8], this molecule returned a rescue above control of -11.8. Moreover, in test [9], the glutamate uptake change is 20%. The molecule further yielded an inclusion score in test [10] of 1.5. In test [11], the aggregation suppression score is 1.25. The survival in [12] was 6.08 (inactive).

Take `Clc1ccc(C(OCCN2CCCCC2)c2ccccc2)cc1` (stereo not given): in [6], the fluorescence slope change is 54.5% (active). The inhibition in test [7] was determined as 4.2%. Also, the glutamate uptake change in test [9] was determined as 29.4%. Moreover, in test [11], the aggregation suppression score came to 1.4. The survival in [12] was 3.58 (inactive).

For the molecule `NC(=O)CN1CCCC1=O`, the fluorescence slope change in test [6] is 61.1% (active). Also, the inhibition in test [7] is 13.3%; in test [2], -4% (inactive). This molecule also came in with a rescue above control in test [8] of -11. Moreover, the glutamate uptake change in test [9] was -1.66%. The molecule further gave an inclusion score in test [10] of 2. The aggregation suppression score in test [11] turned out to be 1.37. Further, the period change in test [1] is 0.015 h (inactive). Moreover, the survival in test [12] was 17.8 (inactive). Further, the fluorescence ratio (interference) in test [3] was 1 (inactive). Besides, the remaining activity in test [4] is 110% (inactive). Moreover, in test [5], the molecule was classed as inactive.

`CCCCCCCCC(=O)NCc1ccc(O)c(OC)c1`: in [1], the period change was 0.08 h (inactive).

In the case of `C[C@@H]1O[C@@H](O[C@H]2C[C@@H](O)[C@]3(CO)[C@H]4[C@H](O)C[C@]5(C)[C@@H](C6=CC(=O)OC6)CC[C@]5(O)[C@@H]4CC[C@]3(O)C2)[C@H](O)[C@H](O)[C@H]1O`, in [1], the period change is -0.18 h (inactive). Moreover, in test [12], the survival is 1.08 (inactive). For the same molecule, the inhibition in [2] is -4% (inactive). Further, in test [3], the fluorescence ratio (interference) is 1 (inactive). Further, the remaining activity in test [4] was 109% (inactive). Further, the molecule was called inactive in [5].

Take `CC(=O)Nc1cc([As](=O)(O)O)ccc1O`: the inhibition in [7] was -3.61%. Besides, the rescue above control in [8] is -5.17. The glutamate uptake change in [9] is -5.59%. The molecule also came in with an inclusion score in test [10] of 2. The aggregation suppression score in test [11] was determined as 1.35.

On to `CC(C)(C)NCC(O)c1cc(Cl)c(N)c(Cl)c1` (stereo not given), for which, in [6], the fluorescence slope change was -2.7% (inactive). Moreover, the inhibition in test [7] came out at 5.01%. For the same molecule, the rescue above control in test [8] was -3.16. For the same molecule, the glutamate uptake change in test [9] is -4.4%. Besides, the inclusion score in test [10] turned out to be 2. Further, the aggregation suppression score in test [11] is 1.64. The survival in [12] is 11.5 (inactive).

With `CC(=O)NC1CCSC1=O` (stereo not given), the survival in [12] was 5.75 (inactive).

For `CNC(C)(C)Cc1ccccc1`, in [6], the fluorescence slope change was 29.7% (inactive). In addition, the inhibition in [7] was -8.9%. Further, the rescue above control in [8] was -1.26. Moreover, the glutamate uptake change in test [9] came to 3.05%. The molecule further had an inclusion score in test [10] of 2. The molecule further showed an aggregation suppression score in [11] of 1.35. Also, the survival in [12] is 4.83 (inactive).

In the case of `COc1ccc(Cc2nccc3cc(OC)c(OC)cc23)cc1OC`, the fluorescence slope change in test [6] was 84.8% (active). Besides, the inhibition is 3.42% in test [7] and -1% (inactive) in test [2]. The same molecule returned a rescue above control in test [8] of 14.9. Also, in test [9], the glutamate uptake change is -13.9%. In [10], the inclusion score was 2. The aggregation suppression score in [11] came to 1.65. Further, the period change in [1] is -0.02 h (inactive). Also, the survival in test [12] was 5.5 (inactive). The fluorescence ratio (interference) in test [3] was 1 (inactive). In addition, the remaining activity in test [4] was 119% (inactive).

As to `O=[N+]([O-])O[C@H]1CO[C@H]2[C@@H]1OC[C@H]2O[N+](=O)[O-]`, the fluorescence slope change in test [6] is -12.8% (inactive). Moreover, the inhibition in test [7] was found to be 15%. In addition, in test [8], the rescue above control is -2.31. Moreover, the glutamate uptake change in test [9] is -15.4%. The inclusion score in test [10] is 1. In addition, the aggregation suppression score in [11] was found to be 1.27. Moreover, the survival in [12] was 6 (inactive).

In general, inhibition refers to the change of the read-out against control, counted positive when it falls. As a reminder, the remaining activity is the signal under treatment as a percentage of the control signal.
